The full ranking holds about 33,000 sequences; the median of “e-score” is about -0.038, and the highest 2% start at about 0.33. Only a selection was taken, and the highest values are over-represented in it overall.

For the assay, the target named is T1, GST-Rok-C97-191 (Bacillus subtilis subsp. subtilis str. …, UniProt O34857 97-191).
T1 sequence: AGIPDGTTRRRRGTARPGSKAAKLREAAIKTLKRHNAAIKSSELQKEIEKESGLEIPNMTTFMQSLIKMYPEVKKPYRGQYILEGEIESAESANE
Put plainly: protein binding microarray; Rok is a gene silencer of Bacillus subtilis; high values mean tight binding. The conditions noted are these: protein: recombinant; tags: GST (pTH5325, pDEST15-Magic modified); dsDNA, one strand shown. The gist of the method: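 Every oligonucleotide joins a 25-mer constant primer to a 35-mer variable part drawn from a de Bruijn sequence of order 10, so each non-palindromic 8-mer appears at least 32 times and each palindromic 8-mer 16 times. The preference for every 8-mer is reported as a unitless, rank-based enrichment score (E-score). This score spans 0.5 for the most favored 8-mer to −0.5 for the most disfavored.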
Take CCCGCTCC: the binding signal was determined as -0.108 E-score.
The result for CGAGTAGC reads -0.0476 E-score; that for AAAAACTT, -0.191 E-score; that for GCTAGTAA, 0.286 E-score.
The figure for CATAATAG is 0.136 E-score; for GCTAGTAC it is 0.184 E-score.
The result for GGTTCCGA reads 0.0637 E-score.
Regarding ACTAGTAT, the binding signal was 0.409 E-score.
The figure for AAATAGTC is 0.049 E-score; for TAATTCTA it is 0.331 E-score; for AGCATAAT it is 0.369 E-score.
The figure for AACAACAA is 0.1 E-score; for AGCTCGTA it is 0.00298 E-score; for ATATAAAG it is 0.135 E-score.
The figure for TATAAAGA is -0.131 E-score; for CACATGTC it is -0.0475 E-score; for GATTATAC it is 0.238 E-score.
Consider CGTAACAG, for which the binding signal was found to be 0.131 E-score.
As to AACCAGCA, the binding signal turned out to be 0.0878 E-score.
The result for AAATTTAC reads 0.38 E-score; that for GCGATGAA, -0.0177 E-score.
As for TAATTAGA, the binding signal turned out to be 0.324 E-score.
The figure for GGTAGAAC is 0.4 E-score; for GACTCGTA it is -0.148 E-score.
The figure for GAATCGCA is -0.139 E-score; for ATCTATCG it is 0.313 E-score.
The result for CAGCAAGA reads 0.159 E-score; that for AGGTTAGG, -0.139 E-score.
With ACGTGAGC, the binding signal is -0.0668 E-score.
Regarding AGGTAAAT, the binding signal was 0.247 E-score.
In the case of ATCTAGGC, the binding signal is 0.0159 E-score.
The figure for AATATAGG is 0.0639 E-score; for AACTAGTC it is 0.0892 E-score; for CCAAACGG it is -0.0693 E-score.
The figure for GATAAGCA is 0.0731 E-score; for ACAATATG it is 0.146 E-score; for CACAAATA it is 0.243 E-score.
The result for AAATCTGC reads -0.0413 E-score.
Consider GAAGCGTC, for which the binding signal was -0.188 E-score.
The figure for ATATACCC is 0.127 E-score; for TACTGGCA it is 0.0047 E-score; for AGCCTTAT it is -0.11 E-score.
The figure for GTAGTGTA is 0.118 E-score; for CCATCAGA it is -0.0159 E-score.
The figure for ATTTAGTA is 0.4 E-score.
As to GAAATGTC, the binding signal stood at 0.165 E-score.
In the case of TAAATCTA, the binding signal stood at 0.364 E-score.
The figure for CAGTGGTA is 0.232 E-score; for CAATCTGC it is 0.0189 E-score.
The figure for AAAGTACA is 0.366 E-score.
Turning to CCTTATAA, the binding signal is 0.0808 E-score.
The figure for AGTAGTTG is 0.393 E-score; for GTCAGAAA it is 0.0136 E-score; for CACTATCA it is 0.175 E-score.
With TGTACTAA, the binding signal stood at 0.191 E-score.
The figure for TGCGACAA is -0.0569 E-score; for GTAATTGA it is 0.0917 E-score; for CACTAATC it is 0.1 E-score.
For the sequence CAATGTAA, the binding signal is -0.0287 E-score.
As to AACAAATA, the binding signal stood at 0.24 E-score.
The figure for ACCCACTG is -0.0641 E-score; for TAGCACTA it is 0.191 E-score.
As for GCTATCGA, the binding signal is 0.102 E-score.
The figure for AACATCTA is 0.165 E-score.
The figure for CACATGTA is 0.162 E-score; for CGCAAAGA it is -0.193 E-score.
The result for GCGAGACC reads -0.114 E-score; that for GTACTATA, 0.436 E-score.
Take ACTATGGA: the binding signal was 0.0778 E-score.
In the case of ATAAACTG, the binding signal stood at 0.199 E-score.
On to AATATTCT, for which the binding signal was 0.347 E-score.
The figure for CAACGGCA is -0.159 E-score; for GAGCTTAC it is -0.189 E-score; for AGGAGGGA it is -0.173 E-score.
On to CAGTCTAA, for which the binding signal is -0.037 E-score.
The figure for GAATCTAC is 0.423 E-score.
Turning to TGATAGAA, the binding signal stood at 0.385 E-score.
The result for AATATATG reads 0.337 E-score; that for CGTAGCTA, 0.289 E-score.
Take GAAACTTC: the binding signal came to 0.204 E-score.
The figure for CCTACATC is 0.187 E-score; for CCGAGTCG it is -0.148 E-score; for CAGACTAA it is -0.0795 E-score.
The result for CCAATATA reads 0.323 E-score; that for AATTTTAC, 0.384 E-score.
The figure for CACAGTAG is 0.0897 E-score; for ACACCTGC it is -0.197 E-score.
CTACCCGC: the binding signal is -0.0513 E-score.
With AAAAGTAG, the binding signal came out at 0.344 E-score.
Turning to CAATTCTA, the binding signal came to 0.287 E-score.
In the case of TAAAACAA, the binding signal was 0.0349 E-score.
The result for AAGTAGGA reads 0.0873 E-score.
The figure for CAGTACTA is 0.264 E-score; for CAAGCTAG it is 0.137 E-score.
In the case of TGACTACA, the binding signal is 0.031 E-score.
The figure for ACGGGGAA is 0.0307 E-score.
The result for ACTACAAG reads 0.137 E-score.
The figure for ACTGCACC is 0.128 E-score; for GAGTAAAA it is 0.269 E-score; for AAGAATCT it is 0.0962 E-score.
Turning to TACGTATA, the binding signal is 0.349 E-score.
The result for TAATAAAA reads 0.344 E-score.
The figure for AAGTGCGG is 0.009 E-score; for AGACTACA it is 0.0455 E-score; for AATGTACT it is 0.296 E-score.
The figure for CGAGCCTA is -0.0633 E-score.
Turning to ATACTATA, the binding signal came to 0.365 E-score.
The result for AACTGCTA reads 0.0364 E-score; that for AGTCTACA, 0.0463 E-score.
Consider CTATAAGA, for which the binding signal was 0.156 E-score.
The result for CAAATGTA reads 0.269 E-score; that for CAGCTCCA, -0.0439 E-score.
The result for AGATAGTC reads 0.0233 E-score.
The figure for AAGATAAA is 0.314 E-score.
With CACTAGAA, the binding signal was determined as 0.304 E-score.
The result for ATATTTTA reads 0.384 E-score; that for AAGCAAGT, -0.0255 E-score; that for CGCCGTTC, -0.164 E-score.
The result for GCTATACA reads 0.176 E-score.
The figure for ACCGTAGT is 0.0984 E-score; for GTAGATAC it is 0.381 E-score; for CAATATAA it is 0.295 E-score.
Take ACATCATG: the binding signal was determined as -0.155 E-score.
The result for ATACCTAT reads 0.323 E-score.
As for ATATATTC, the binding signal was 0.374 E-score.
The result for GATGGCGA reads 0.0644 E-score; that for CTACTAAA, 0.379 E-score; that for GTAGATTA, 0.344 E-score.
The result for GAGGCTGA reads -0.165 E-score; that for AAGTAGAT, 0.407 E-score; that for ATCATCTA, 0.148 E-score.
The figure for CACCGATA is 0.152 E-score.
Consider ACGACTTC, for which the binding signal came out at 0.0725 E-score.
Take AAACTACC: the binding signal worked out at 0.473 E-score.
The figure for ACCACCAT is -0.0276 E-score; for GAATTTAA it is 0.124 E-score; for GATAAAGC it is -0.0584 E-score.
The figure for GTTATGCA is 0.256 E-score; for AAATAGCC it is 0.0812 E-score; for CAAGCTGC it is -0.171 E-score.
On to GAATTATC, for which the binding signal is 0.23 E-score.
The figure for AAGTAGTC is 0.226 E-score; for AGAGTAGA it is 0.143 E-score.
The figure for AATATAAC is 0.205 E-score; for CCAAACTA it is 0.376 E-score; for GTAGATAA it is 0.397 E-score.
The result for CCAGTTTC reads -0.105 E-score.
For TAACTAAA, the binding signal was 0.23 E-score.
For CAAGGTAA, the binding signal was determined as 0.166 E-score.
The result for CTGGGAAG reads -0.0965 E-score; that for TATAGTGA, 0.199 E-score; that for CGGTAGTA, 0.391 E-score.
The figure for CTATTATA is 0.329 E-score; for AGTTAGAT it is 0.196 E-score.
Consider CACAAGTA, for which the binding signal was 0.205 E-score.
The result for GGACTATA reads 0.0884 E-score.
The figure for GGCTATCA is -0.0497 E-score.
The result for GCCGTAAA reads -0.0195 E-score.
With ATACTATC, the binding signal amounted to 0.359 E-score.
The result for ACGTTCGG reads 0.0487 E-score; that for CCGTTGGA, -0.177 E-score; that for AACCTAGA, 0.13 E-score.
The result for TATATACA reads 0.402 E-score; that for CTTTTATA, 0.236 E-score.
The result for CTAACTAA reads 0.288 E-score; that for ATCTACAT, 0.342 E-score.
Turning to AGTAGCTC, the binding signal is 0.14 E-score.
AGATTAGC: the binding signal is 0.212 E-score.
The figure for ATTATACA is 0.333 E-score; for AAGTACAC it is 0.275 E-score; for ACGAACTC it is -0.0425 E-score.
The result for GGAATATA reads 0.377 E-score.
The figure for AGGGCACA is -0.171 E-score; for GGTTATAA it is 0.0781 E-score; for GGAGTAAA it is 0.000261 E-score.
On to CAGTAACA, for which the binding signal was 0.114 E-score.
The result for AGGTATAC reads 0.19 E-score.

(Values after paper PMC6212790, “How bacterial xenogeneic silencer rok distinguishes foreign from self DNA in its resident genome”.)
